# Measured values reported in the supplement of paper PMC6555819.
# System: LXRb homodimer (NR concentration 270 nM)
# Test: PBM binding z-score (relative to random genomic background probes); higher = stronger binding; sequences stand for … in GC…GCGATTGACAGCGTAGAATGAAGG
# Outline: (§1)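 Each nuclear receptor dimer, without ligand, was incubated for 1 h on custom Agilent 4×180K protein-binding microarrays. Binding was detected with antibodies against each partner (one per run), and scanned fluorescence was regression-normalized. The binding z-scores are referenced to random human genomic background probes.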
row,Sequence,PBM binding z-score
1,AATACAGGGTCATCGTAGGCTAGAGTACGCACAG,1.4
2,CGTCAAAGTTCAACTAAGGTAACGGAAAGCACGC,2.03
3,AATACAGGTTCACTAGGCCAGAGTAGGTACGAAT,0.333
4,ATACCATGGTGATCGTGAGGTCGTTGATACTAAC,-0.16
5,TCGAGTAGGTTAGGGGCATTCCGAATGGCGTCGA,-0.872
6,AATACAGGGTCATCGTAGGCCAGAGTACGCACAG,1.5
7,ATCTCTAGGTAAAGCTAGTTCAGTGAATGCAAAT,0.196
8,GCGACTGGGGCATCAGCAGGTTACCATCACTTAA,-0.992
9,CAAACTAAGTCACAGAGGTCAAAGTCCGTGCGTA,2.02
10,TGGCCTAGGTCATTCAGGGGCCAGTATAGAAAGC,0.0581
11,CAAACTAGGTCACGAAGGGTCAAAGTCGAATGAC,1.09
12,TCTTGTAGATCAATAGAGGTTAACAAAGTGCGCT,0.171
13,TCTTGTCGATCAAGCAGGTTAAGAAAGCCTGAGT,-0.662
14,TAGCCTAGGTCATGCAGGGGCCAGTATAGAAAGC,-0.427
15,CCTCGGAGGACAACAGGAAGTCAGAGCTGCCAGA,-0.823
16,AGTCAACGTTCACTAGGTAACGTAAGATTCAGCT,0.00206
17,AAAATGAGGTTATACGTAGATCAGGGAAGAAAGT,0.19
18,TCATATAGTTAAAGGTGAAAGTCGAACGATATGA,0.00404

# System: PPARa:RXRa (NR concentration 270 nM, RXRa partner concentration 90 nM)
# Test: as above
# Outline: as §1
row,Sequence,PBM binding z-score
1,CCTTACGGGTCACTAACAGGTTATAGCATTTGGA,4.89
2,CCTACTAGGCCAAAGGTCATTGATTCCAATGCTC,6.66
3,TAGCCTAGGTTATTCAGGGGCCAGTATAGAAAGC,0.523
4,ATCGGAAGGTCGTGAGGTGAGTATACAGAAAGGC,3.13
5,CGTCCAAGGTCAATGGTAGGTCAGTGAAAGCATT,5.14
6,TCTAGTTGGTCACGGAGGTCGCACACGACGGGTA,2.04
7,CCGACTGGGGCAGAAAGGTTACCATGCCATCCGG,2.23
8,CCTACTGGGCCAAAAAGGTGATTGATGCCGATAA,0.761
9,TCATATAGGTAAAGGCGAAAGTCGAACGATATGA,1.3
10,AGAAAGAGGTTAAGATCAGGGAAACAGAATACAT,3.66
11,TCATATAGGTAAGGGTGAAAGTCGAACGATATGA,2.47
12,GGAACGAGGGCATTCGACTTGATAGCATGGCGAT,1.41
13,AGAATGAGGTTATTAAGATCACGGAATTGCGGTC,3.18
14,ATATGTACGTTAGCTGGGGTCATTCAGACTAGGC,4.07
15,CCTTTTAGTTGACCATAAGGGCAACCGAAGCTCG,0.649
16,CCTACTGGGCCAAAGTTCATTGATTCCAATGCTC,5.47
17,ATTCAAAGTTCAGGACGAGGTAACGTAAAGCACG,3.21
18,TCATATATGTAATACAGGTGAAAGTCGGCATCTA,2.14
19,TCTCGGAGGACACGAAAGGTCAGAGTTCGACATC,3.71
20,GCTAGCAGGCCATATGGGTCACTCAATGACGGGC,1.98

row,Sequence,PBM binding z-score
1,CCAGACAGGTGAAAGGTAACTGAGTCTGGTACGC,3.52
2,AGTCAAAGTTCATCTCGGTAACGTAAGATATGCT,4.76
3,AATACAGGGTCATCGTAGGCTAGAGTACGCACAG,6
4,CGTCAAAGTTCAACTAAGGTAACGGAAAGCACGC,5.27
5,AATACAGGTTCACTAGGCCAGAGTAGGTACGAAT,3.19
6,ATACCATGGTGATCGTGAGGTCGTTGATACTAAC,0.884
7,TCGAGTAGGTTAGGGGCATTCCGAATGGCGTCGA,1.25
8,AATACAGGGTCATCGTAGGCCAGAGTACGCACAG,5.73
9,ATCTCTAGGTAAAGCTAGTTCAGTGAATGCAAAT,0.456
10,GCGACTGGGGCATCAGCAGGTTACCATCACTTAA,0.811
11,CAAACTAAGTCACAGAGGTCAAAGTCCGTGCGTA,5.18
12,TGGCCTAGGTCATTCAGGGGCCAGTATAGAAAGC,3.59
13,CAAACTAGGTCACGAAGGGTCAAAGTCGAATGAC,6.41
14,TCTTGTAGATCAATAGAGGTTAACAAAGTGCGCT,2.18
15,TCTTGTCGATCAAGCAGGTTAAGAAAGCCTGAGT,0.754
16,TAGCCTAGGTCATGCAGGGGCCAGTATAGAAAGC,3.56
17,CCTCGGAGGACAACAGGAAGTCAGAGCTGCCAGA,-0.671
18,AGTCAACGTTCACTAGGTAACGTAAGATTCAGCT,0.525
19,AAAATGAGGTTATACGTAGATCAGGGAAGAAAGT,3.52
20,TCATATAGTTAAAGGTGAAAGTCGAACGATATGA,2.69

# System: PPARg:RXRa (NR concentration 180 nM, RXRa partner concentration 90 nM)
# Test: as above
# Outline: as §1
row,Sequence,PBM binding z-score
1,CCTTACGGGTCACTAACAGGTTATAGCATTTGGA,3.61
2,CCTACTAGGCCAAAGGTCATTGATTCCAATGCTC,12.3
3,TAGCCTAGGTTATTCAGGGGCCAGTATAGAAAGC,0.241
4,ATCGGAAGGTCGTGAGGTGAGTATACAGAAAGGC,1.68
5,CGTCCAAGGTCAATGGTAGGTCAGTGAAAGCATT,3.76
6,TCTAGTTGGTCACGGAGGTCGCACACGACGGGTA,1.61
7,CCGACTGGGGCAGAAAGGTTACCATGCCATCCGG,1.6
8,CCTACTGGGCCAAAAAGGTGATTGATGCCGATAA,0.56
9,TCATATAGGTAAAGGCGAAAGTCGAACGATATGA,1.1
10,AGAAAGAGGTTAAGATCAGGGAAACAGAATACAT,2.06
11,TCATATAGGTAAGGGTGAAAGTCGAACGATATGA,2.7
12,GGAACGAGGGCATTCGACTTGATAGCATGGCGAT,1.14
13,AGAATGAGGTTATTAAGATCACGGAATTGCGGTC,1.99
14,ATATGTACGTTAGCTGGGGTCATTCAGACTAGGC,1.74
15,CCTTTTAGTTGACCATAAGGGCAACCGAAGCTCG,0.247
16,CCTACTGGGCCAAAGTTCATTGATTCCAATGCTC,10.9
17,ATTCAAAGTTCAGGACGAGGTAACGTAAAGCACG,2.19
18,TCATATATGTAATACAGGTGAAAGTCGGCATCTA,2.09
19,TCTCGGAGGACACGAAAGGTCAGAGTTCGACATC,1.72
20,GCTAGCAGGCCATATGGGTCACTCAATGACGGGC,1.57

row,Sequence,PBM binding z-score
1,CCAGACAGGTGAAAGGTAACTGAGTCTGGTACGC,6.16
2,AGTCAAAGTTCATCTCGGTAACGTAAGATATGCT,6.02
3,AATACAGGGTCATCGTAGGCTAGAGTACGCACAG,6.55
4,CGTCAAAGTTCAACTAAGGTAACGGAAAGCACGC,4.86
5,AATACAGGTTCACTAGGCCAGAGTAGGTACGAAT,3.24
6,ATACCATGGTGATCGTGAGGTCGTTGATACTAAC,0.301
7,TCGAGTAGGTTAGGGGCATTCCGAATGGCGTCGA,0.541
8,AATACAGGGTCATCGTAGGCCAGAGTACGCACAG,6.55
9,ATCTCTAGGTAAAGCTAGTTCAGTGAATGCAAAT,-0.125
10,GCGACTGGGGCATCAGCAGGTTACCATCACTTAA,0.679
11,CAAACTAAGTCACAGAGGTCAAAGTCCGTGCGTA,3.74
12,TGGCCTAGGTCATTCAGGGGCCAGTATAGAAAGC,2.15
13,CAAACTAGGTCACGAAGGGTCAAAGTCGAATGAC,10.1
14,TCTTGTAGATCAATAGAGGTTAACAAAGTGCGCT,0.373
15,TCTTGTCGATCAAGCAGGTTAAGAAAGCCTGAGT,-0.443
16,TAGCCTAGGTCATGCAGGGGCCAGTATAGAAAGC,2.28
17,CCTCGGAGGACAACAGGAAGTCAGAGCTGCCAGA,0.123
18,AGTCAACGTTCACTAGGTAACGTAAGATTCAGCT,0.874
19,AAAATGAGGTTATACGTAGATCAGGGAAGAAAGT,2.69
20,TCATATAGTTAAAGGTGAAAGTCGAACGATATGA,2.49
